U2OS ROS induce: inducers of reactive oxygen species in cancer cells; U2OS ROS induction, H2DCF-DA fluorescence; ROS induction (% of piperlongumine), % at 10 µM; 2% of 46,000 active; in the data active = ROS induction above about 79%, passing the limit was not always enough
Each line names hits and unclear results; the compound was inactive in the other large screens. The entries come from a sample that favours hits as a whole.

C[C@@H]1CCCCO[C@H](CN(C)C(=O)c2ccccc2)[C@@H](C)CN([C@H](C)CO)C(=O)c2cc(NC(=O)NC3CCCCC3)ccc2O1	none
C[C@H](CO)N1C[C@H](C)[C@H](CN(C)S(C)(=O)=O)Oc2ccc(NC(=O)Nc3ccc(C(F)(F)F)cc3)cc2C1=O	none
CCOC(=S)SCc1c(C)c(C)c(C)c(C)c1C	none
C[C@H]1CN([C@@H](C)CO)C(=O)Cc2cc(N(C)C)ccc2O[C@H]1CN(C)Cc1ccc(C(=O)O)cc1	none
Cc1cc(C(=O)Nc2cccc3c2O[C@@H](CN(C)C(=O)Nc2cccc4ccccc24)[C@H](C)CN([C@H](C)CO)C3=O)n(C)n1	none
Cn1c(SCC(=O)Nc2c(F)cc(F)cc2Br)nnc1-c1cccnc1	none
COc1cc(C(=O)NCCC(=O)N2CCN(C)CC2)cc(OC)c1OC	none
CCN(CC)c1ccc(-c2cc(C(=O)O)c3c(ccc4ccccc43)n2)cc1	U2OS ROS induce 439.5
C[C@H]1CN([C@@H](C)CO)C(=O)Cc2cc(NC(=O)Nc3ccccc3)ccc2O[C@H]1CN(C)S(=O)(=O)c1cccs1	none
C[C@H]1CN([C@@H](C)CO)C(=O)c2cccc(NS(=O)(=O)c3cccs3)c2O[C@H]1CN(C)Cc1ccccc1	none
C[C@@H]1CN([C@@H](C)CO)C(=O)Cc2cc(NC(=O)Nc3cccc4ccccc34)ccc2O[C@@H]1CN(C)Cc1ccccc1	none
Cc1ccc(S(=O)(=O)Nc2cccc3c2O[C@H](CN(C)Cc2ccc(Oc4ccccc4)cc2)[C@H](C)CN([C@H](C)CO)C3=O)cc1	U2OS ROS induce 125.0
C[C@@H]1CCCCO[C@@H](CN(C)CC2CC2)[C@@H](C)CN([C@H](C)CO)C(=O)c2cc(NS(=O)(=O)c3ccc(F)cc3)ccc2O1	none
C=C(CO)C(=O)O[C@H]1C[C@@]23O[C@@H]2CC/C(=C/[C@H]2OC(=O)C(=C)[C@H]12)CO[C@@H]3O	none
COc1ccc(NC(=O)N(C)C[C@H]2Oc3ccc(NC(=O)Cc4cn(C)c5ccccc45)cc3C(=O)N([C@@H](C)CO)C[C@@H]2C)cc1	none
CCNC(=S)Nc1sc2c(c1C#N)CCC(C)C2 (stereo unspecified)	U2OS ROS induce 167
C=C1C(=O)O[C@@H]2/C=C(/CO)CC/C=C(/C)C[C@H](OC(=O)C(C)CO)[C@@H]12 (stereo partly specified)	U2OS ROS induce 154.2
C[C@H]1CN([C@@H](C)CO)C(=O)Cc2cc(NC(=O)Cc3ccccc3)ccc2O[C@@H]1CN(C)CC1CCCCC1	U2OS ROS induce 108
COc1ccc(-c2oc3ncn(CC(C)C)c(=N)c3c2-c2ccc(OC)cc2)cc1	U2OS ROS induce 94.4
COc1ccc(-c2noc(CC(=O)O)c2-c2ccc(OC)cc2)cc1	none
COc1ccc(CN(C)C[C@@H]2Oc3ccc(NC(=O)Nc4ccc(OC)cc4)cc3CC(=O)N([C@H](C)CO)C[C@@H]2C)cc1	none
Cc1cccc(Cc2c(C)c3c(C)[nH]nc3oc2=O)c1	none
C[C@@H]1CN([C@H](C)CO)C(=O)Cc2cc(NC(=O)Nc3ccccc3)ccc2O[C@@H]1CN(C)Cc1ccc(C(=O)Nc2ccccc2N)cc1	U2OS ROS induce 102
CC1=C(C(=O)OCC(C)C)C(c2ccc(Cl)cc2)NC(=O)N1C (stereo unspecified)	none
CCOc1cc(S(=O)(=O)NCc2ccco2)c(C)cc1C	none
C[C@@H]1CCCCO[C@H](CN(C)C(=O)Nc2ccc(C(F)(F)F)cc2)[C@@H](C)CN([C@H](C)CO)C(=O)c2cc(NS(=O)(=O)c3ccccc3)ccc2O1	none
COC(=O)c1ccccc1NC(=O)CSc1nc2cc(Cl)ccc2s1	none
CC(=O)Nc1ccc(S(=O)(=O)N2CCc3ccccc32)cc1	none
C[C@@H]1CN([C@H](C)CO)C(=O)c2cccc(NS(C)(=O)=O)c2O[C@@H]1CN(C)CC1CCCCC1	none
C[C@@H]1CCCCO[C@H](CN(C)C(=O)c2ccncc2)[C@@H](C)CN([C@H](C)CO)C(=O)c2cc(NS(=O)(=O)c3ccc(Cl)cc3)ccc2O1	none
CNC[C@@H]1Oc2c(NC(=O)c3cnccn3)cccc2C(=O)N([C@H](C)CO)C[C@@H]1C	none
C[C@H]1CN([C@@H](C)CO)C(=O)Cc2cc(NC(=O)Cc3cn(C)c4ccccc34)ccc2O[C@H]1CN(C)Cc1ccc(C(=O)Nc2ccccc2N)cc1	none
O=C(c1ccco1)N1CCN(c2ccc(C(F)(F)F)cn2)CC1	none
CCc1ccccc1NC(=O)CSc1nc2sc3c(c2c(=O)n1-c1ccccc1)CCC3	none
Cc1cc(/N=C\N(C)C)n2c(nc3ccccc32)c1C#N	none
Cc1ccc(S(=O)(=O)Nc2ccc3c(c2)CC(=O)N([C@H](C)CO)C[C@H](C)[C@H](CN(C)S(=O)(=O)c2ccccc2)O3)cc1	none
Cc1c(C(=O)Nc2ccccc2Cl)sc2nc3n(c(=O)c12)N=C(c1cc(O)ccc1O)CS3	none
C[C@@H]1CN([C@H](C)CO)C(=O)c2cc(NC(=O)CCN3CCOCC3)ccc2O[C@@H]1CN(C)C	none
C[C@@H]1CN([C@H](C)CO)C(=O)c2cc(NS(C)(=O)=O)ccc2O[C@@H]1CN(C)S(=O)(=O)c1ccccc1	U2OS ROS induce 102
CCS(=O)CCSc1nc(-c2ccc(C)cc2)cc(-c2ccccc2)c1C#N (stereo unspecified)	none
CCCc1c(C#N)c(N)nc(SCCCN2CCN(c3cccc(Cl)c3)CC2)c1C#N	U2OS ROS induce 125.9
COc1ccc(NC(=O)CC2Sc3ccc(C(F)(F)F)cc3NC2=O)c(OC)c1 (stereo unspecified)	none
C[C@@H]1CN([C@@H](C)CO)C(=O)c2cccc(NC(=O)Nc3ccccc3)c2O[C@@H]1CN(C)S(C)(=O)=O	none
C=CC[C@H](OC(=O)Nc1ccc(OC)cc1)c1ccc(OCCO)cc1	none
O=C1O[C@H](c2ccccc2)[C@H](c2ccccc2)N2[C@H]1[C@@H](C(=O)N1CCN(c3ncccn3)CC1)[C@]1(C(=O)Nc3ccc(C#CC4(O)CCCCCC4)cc31)[C@H]2c1ccc(OCCO)cc1	none
COc1ccc(S(=O)(=O)Nc2ccc3c(c2)C(=O)N([C@@H](C)CO)C[C@H](C)[C@@H](CN(C)Cc2ccc(-c4ccccc4)cc2)O3)cc1	U2OS ROS induce 128
C=C1C(=O)O[C@@H]2[C@H]3O[C@]3(C)CCC=C(C)CC[C@@H]12	U2OS ROS induce 101
C[C@@H]1CCCCO[C@@H](CN(C)S(C)(=O)=O)[C@@H](C)CN([C@H](C)CO)C(=O)c2cc(NC(=O)Nc3ccccc3)ccc2O1	none
C[C@H](CO)N1C[C@H](C)[C@@H](CN(C)C(=O)Nc2ccc3c(c2)OCO3)Oc2c(NS(=O)(=O)c3cccs3)cccc2C1=O	none

Screens: PubChem BioAssay, Broad Institute
